From PubChem BioAssay

molecular target: E3 ubiquitin-protein ligase XIAP (Homo sapiens) (UniProt P98170); test: small molecules binding XIAP protein – biophysical, small-molecule microarray, fluorescence 635 nm, primary screen (AID 1181); settings: higher = more signal;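 also: score merges 667 nm emission and signal to noise over triplicate slides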
Sequence (P98170 whole entry, looked up): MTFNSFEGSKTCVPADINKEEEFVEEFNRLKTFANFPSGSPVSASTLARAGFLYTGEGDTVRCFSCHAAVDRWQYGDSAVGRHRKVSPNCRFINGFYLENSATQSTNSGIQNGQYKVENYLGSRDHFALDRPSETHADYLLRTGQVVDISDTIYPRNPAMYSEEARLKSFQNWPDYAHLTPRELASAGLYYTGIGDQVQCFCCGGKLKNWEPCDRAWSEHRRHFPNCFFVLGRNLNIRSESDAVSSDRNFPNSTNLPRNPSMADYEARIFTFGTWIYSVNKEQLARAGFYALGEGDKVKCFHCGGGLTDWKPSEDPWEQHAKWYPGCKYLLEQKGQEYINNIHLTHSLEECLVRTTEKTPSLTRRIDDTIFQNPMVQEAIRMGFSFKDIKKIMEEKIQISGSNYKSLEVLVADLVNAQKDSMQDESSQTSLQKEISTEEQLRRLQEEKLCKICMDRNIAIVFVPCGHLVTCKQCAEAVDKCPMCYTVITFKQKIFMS

SMILES | composite z-score
O=C1c2ccccc2[C@](Cc2ccccc2I)(C(=O)NCCN2CCOCC2)[C@H](c2ccc(CO)cc2)N1Cc1ccccc1 | 0.0904
CN(C)CCCCNC(=O)[C@H]1C[C@H]2C(=O)N3CCC[C@H]3C(=O)N2[C@H]1c1ccc(O)cc1 | -0.192
C=C(CCCC)C(=O)CC[C@@H](OC(=O)c1ccccc1-c1ccccc1C(=O)O)c1cccc(OCCO)c1 | -0.23
C=C(C(=O)CC[C@H](OC(=O)c1cccnc1)c1ccc(CO)o1)C(C)C | -0.187
COc1ccc(C#Cc2ccc3c(c2)[C@]2(C(=O)N3)[C@H](C(=O)N3CCc4cc(OC)c(OC)cc4C3)[C@H]3C(=O)O[C@H](c4ccccc4)[C@H](c4ccccc4)N3[C@@H]2c2ccc(O)cc2)cc1 | -0.277
[N-]=[N+]=NCc1ccccc1C[C@@]1(C(=O)N2CCCCC2)N=C(c2ccc(OCCCO)cc2)O[C@@H]1c1ccccc1N=[N+]=[N-] | 0.0694
C=C[C@@H](COC(C)=O)NS(=O)(=O)c1ccc(Br)cc1 | -0.184
CCOC(=O)C[C@H]1[C@H](OC(=O)c2ccc(-c3ccccc3)cc2)[C@@H](NC(=O)c2ccc3ccccc3c2)c2cc(OCCCO)ccc2N1C(=O)c1ccc2ccccc2n1 | -0.394
CC(C)(C)OC(=O)CC[C@]1(C(=O)NCCN2CCOCC2)N=C(c2ccc(OCCCO)cc2)O[C@H]1c1ccccc1 | -0.031
C=CCOC(=O)[C@@H]1[C@H]2C(=O)O[C@H](c3ccccc3)[C@H](c3ccccc3)N2[C@H](c2ccc(OCCOC(=O)[C@H]3C[C@H]4C(=O)N[C@@H](CC(C)C)C(=O)N4[C@H]3c3ccc(O)cc3)cc2)[C@@]12C(=O)Nc1ccc(I)cc12 | 0.0819
O=C(CS)NCCCCCCNC(=O)[C@@H]1C[C@@H]2C(=O)N3CCC[C@H]3C(=O)N2[C@@H]1c1cccc(OCCO)c1 | 0.0022
COc1ccccc1CN1C(=O)c2ccccc2[C@@H](C(=O)NC(C)C)[C@@H]1c1ccc(CO)cc1 | 0.0251
C=CCOC(=O)[C@@H]1[C@H]2C(=O)O[C@H](c3ccccc3)[C@H](c3ccccc3)N2[C@H](c2ccc(OCCOC(=O)[C@H]3C[C@H]4C(=O)N[C@@H](CCCCNC(C)=O)C(=O)N4[C@H]3c3cccc(OCCO)c3)cc2)[C@@]12C(=O)Nc1ccc(I)cc12 | 0.0073
O=C1OCC=C[C@H]2OC34C=CCN(Cn5nnc6ccccc65)C(=O)[C@H]3N(CCCCCCO)C(=O)[C@@H]4[C@@H]12 (stereo not given in full) | 0.233
COC(=O)Cn1c(C(=O)N2CCCC2)cc2c1C[C@H]1CN(C(=O)c3ccccc3)[C@@](Cc3ccc(F)cc3)(C(=O)OC)[C@@H]21 | 0.303
COc1cc(OC)c(C(O)C2C=CC3C(=O)N(c4ccccc4)C(=O)C3N2Nc2ccc(C#N)cc2)cc1Br (stereo not given) | -0.0181
COc1ccc([Si](C)(C)[C@@H]2[C@@H](CC(=O)N3CCC[C@H]3CO)O[C@]3(C(=O)N(Cc4ccc(N5C(=O)c6cccc7cccc5c67)cc4)c4ccccc43)[C@H]2C)cc1 | -0.0386
CC=CC(O)C1C=CC2C(=O)N(c3ccccc3)C(=O)C2N1Nc1ccccc1 (stereo not given) | 0.649

SMILES | composite z-score
CC(C)C(=C=CC[C@@H](O)c1ccccc1OCCO)C[C@@H](O)COCc1ccccc1 | 0.109
CC(C)(C)N1CC=CC23O[C@@H]4C=CCOC(=O)[C@@H]4[C@H]2C(=O)N(CCCO)[C@@H]3C1=O (stereo not given in full) | 0.55
COc1c(C)cc(-c2cc3c(c(-c4ccccc4)n2)[Si](C(C)C)(C(C)C)OC3)cc1C | 0.205
Cc1ccc(S[C@]2(C(=O)NCC(C)C)CC(=O)N(Cc3ccccc3Cl)[C@@H]2c2ccc(CO)cc2I)cc1 | -0.152
O=C1O[C@@H](c2ccccc2)[C@@H](c2ccccc2)N2[C@@H](c3ccccc3OCCO)[C@]3(C(=O)Nc4ccc(C#CC5=CCCCC5)cc43)[C@@H](C(=O)NC[C@H](O)c3ccccc3)[C@H]12 | -0.16
O=C(O)[C@H](Cc1ccccc1)n1cc(-c2ccccn2)nn1 | 0.122
CC1CC/C=C\[C@H]2OC34C=CCN(CCN5CCOCC5)C(=O)[C@H]3N(CCO)C(=O)[C@@H]4C2C(=O)O1 (stereo not given in full) | -0.128
CCOC(=O)C[C@H]1[C@H](OC(=O)c2ccc(-c3ccccc3)cc2)[C@@H](NC(=O)C2CCCCC2)c2cc(OCCCO)ccc2N1C(=O)c1ccccc1 | 0.0623
COCCCNC(=O)[C@@]1(Sc2ccc(C)cc2)CC(=O)N(Cc2cc(C(F)(F)F)cc(C(F)(F)F)c2)[C@@H]1c1ccc(CO)cc1 | -0.0571
CCCC[C@@H]1C[C@H]1[C@@H](NC(=O)c1cccnc1)c1ccc(-c2ccccc2)cc1 | 0.0302
O=C1O[C@@H](c2ccccc2)[C@@H](c2ccccc2)N2[C@@H](c3ccc(O)cc3)[C@]3(C(=O)Nc4ccc(C#CCCO)cc43)[C@@H](C(=O)Nc3nc4ccccc4s3)[C@H]12 | -0.0918
O=C(O)[C@]1(Cc2ccccc2)N=C(c2ccc(OCCCO)cc2)O[C@@H]1c1ccccc1 | -0.258
Cc1ccc(S[C@]2(C(=O)NCc3ccccc3)CC(=O)N(C(C)C)[C@@H]2c2ccc(CO)cc2I)cc1 | -0.253
Cc1ccc(C(C)CC(O)C2C=CC3C(=O)N(c4ccccc4)C(=O)C3N2Nc2ccc(C(C)C)cc2)o1 (stereo not given) | -0.0238
C=CC[C@]12N=C(c3ccc(OCCCO)cc3)O[C@H]1c1ccccc1N(C)C2=O | -0.031
C=C(COC)/C(=C/C[C@@H](OC(=O)c1ccncc1)c1ccc(CO)o1)c1cnc2ccccc2c1 | 0.641
O=C1NC(=O)C2C1C=CC(C(O)c1cc(C(F)(F)F)cc(C(F)(F)F)c1)N2Nc1ccc(Cl)cc1Cl (stereo not given) | 0.214
